ClpP mod: qHTS Assay for Activators of ClpP; ATP-dependent Clp protease proteolytic subunit (Bacillus subtilis (strain 168)), P80244; purified B. subtilis ClpP, FRET peptide cleavage, 20 min; 340,000 tested, 1.9% active; Potency, µM (highest dose often 57.5 µM); AID 651965, 2013; active means well fitted falling curve with a large enough effect; inconclusive means small, poorly fitted or top-dose-only effect; inactive means no such curve, though single readings can be large or run the other way; further: the source files actives as falling curves though it sought activators and does not explain the sign; nearly all actives have a fitted effect of over 65% in size
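Buffer: 100 mM Tris/HCl pH8, 100 mM KCl, 0.05% low protease BSA, 2.5% glycerol, 0.01% Tween-20. ClpP 10 microg/mL final; 20 min RT; delta FRET normalized to ADEP and DMSO controls.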
LDHA block: LDHA (human) enzyme inhibition | P00338 | purified LDHA, NADH/diaphorase-resazurin fluorescence; hits give low values | activity change, % (values are at about 110 or 230 µM) | 480,000 tested, 0.15% active; in the data active means activity change below about -30%; inconclusive means mostly about -25% to -30%
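LDH5 2 nM; NADH 0.06 mM, pyruvate 0.2 mM; 200 mM Tris pH 7.4, EDTA, Tween-20; 5 min RT. Detection: diaphorase 0.133 mg/mL + resazurin 37 µM, fluorescence ex540/em590 at 0 and 20 min; normalized to enzyme-free and DMSO wells.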
12-LOX inh: inhibitors of human 12S-lipoxygenase ALOX12 | purified 12hLO, xylenol orange hydroperoxide absorbance | Potency, µM (top dose mostly 108 µM), actives largely listed as inhibitors | 580,000 tested, 1.1% active; active means well fitted inhibition curve with a large enough effect; inconclusive means small, poorly fitted or top-dose-only effect, or another doubt; inactive means no such curve, though single readings can be large or run the other way
Target sequence (P18054 whole entry, looked up): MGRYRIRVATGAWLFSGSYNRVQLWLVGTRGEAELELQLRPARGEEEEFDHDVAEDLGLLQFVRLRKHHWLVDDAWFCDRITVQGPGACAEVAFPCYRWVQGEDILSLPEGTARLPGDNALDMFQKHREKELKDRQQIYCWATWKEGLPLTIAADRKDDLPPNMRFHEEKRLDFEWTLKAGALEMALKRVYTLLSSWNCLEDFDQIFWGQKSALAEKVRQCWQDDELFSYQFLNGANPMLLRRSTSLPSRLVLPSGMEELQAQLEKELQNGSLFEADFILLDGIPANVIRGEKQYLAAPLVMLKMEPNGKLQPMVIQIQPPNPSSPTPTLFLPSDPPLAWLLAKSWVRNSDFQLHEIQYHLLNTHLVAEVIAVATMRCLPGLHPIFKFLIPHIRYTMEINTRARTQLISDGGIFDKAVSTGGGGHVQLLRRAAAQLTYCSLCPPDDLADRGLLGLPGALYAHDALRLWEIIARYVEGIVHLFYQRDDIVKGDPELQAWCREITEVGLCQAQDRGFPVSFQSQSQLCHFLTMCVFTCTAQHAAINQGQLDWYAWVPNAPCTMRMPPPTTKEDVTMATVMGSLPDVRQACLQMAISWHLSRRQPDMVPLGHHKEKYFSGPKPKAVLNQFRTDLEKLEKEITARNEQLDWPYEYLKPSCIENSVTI
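Purified human 12hLO (150 nM final) in 25 mM Hepes, 0.01% Triton X-100, pH 7.0 was preincubated 15 min at room temperature with compound. Then 40 uM arachidonic acid was added, 30 min. Hydroperoxide was read by Fe-XO absorbance ratio 573/405 nm.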
BCR signal inh: blocks chronic active B-cell receptor signaling. ABC-DLBCL IkBa-CBG/CBR reporter, luminescence ratio, 4 h. Potency, µM (top dose mostly 46.1 µM), usual class: inhibitors. 340,000 tested, 0.05% active; active means well fitted inhibition curve with a large enough effect in the signal ratio, with a control signal flat, not every such curve was filed as active; inconclusive means small, poorly fitted or top-dose-only effect, or effect the other way, or a change in a side signal; the % refers to the signal ratio
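TMD8 ABC-DLBCL cells carrying doxycycline-inducible green luciferase fused to IkappaBalpha plus unfused red luciferase were exposed to compounds (up to 46 uM) for 4 hrs at 37C. Activity came from the overlap-corrected green/red luminescence ratio.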
KCNH2 3.1 block: blocks the human KCNH2 3.1 channel isoform; U2OS KCNH2 3.1, thallium flux FluxOr; hits give low values; activity change, % (tested at about 1.8 µM); 340,000 tested, 0.95% active;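 active means maximum activity change below -70%; inconclusive means maximum activity change from -70% to -50%; inactive means maximum activity change above -50%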;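 further: thallium influx rate constant from kinetic fluorescence after stimulation buffer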
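Virally transduced U2OS (3.1 isoform, 4 h infection in dark at RT) → overnight 37 C → FluxOr + Red40 in HBSS/HEPES, 45 min → stimulation buffer, 2 min kinetic read → rate constant vs DMSO controls.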
KCNH2 WT inh: blocks the wildtype human KCNH2 potassium channel; U2OS, BacMam KCNH2, thallium flux FluxOr; hits give low values; Q12809; activity change, % at 1.84 µM; 340,000 tested, 0.37% active;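 active means maximum activity change below -70%; inconclusive means maximum activity change between -70% and -50%; inactive means maximum activity change above -50%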
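U2OS cells were transduced with wild-type KCNH2 virus (2.03 x 10^8 / mL) for 4 h at room temperature, then cultured overnight at 37 C. Thallium flux was read with FluxOr dye. Rate constants were normalized to DMSO controls.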
A number is an active result; – = inactive; ? = inconclusive; · = no result shown; ! = repeats disagree; [ ] = another dose, or the depositor's remark. Most compounds without a hit are left out; they make up all but 3% or so of the library.

SMILES	ClpP mod	LDHA block	12-LOX inh	BCR signal inh	KCNH2 3.1 block	KCNH2 WT inh
CCOc1cccc2sc(NC(=O)c3ccc(S(=O)(=O)N4CCCCC4)cc3)nc12	?	–	44.7µM	·	·	·
C(#Cc1cc(-c2ccccc2)nc(-c2ccccc2)c1)c1ccccc1	·	–	–	·	·	·
Cc1cc(C)c(NC(=S)NC(=O)c2ccc(-c3ccccc3)cc2)c(C)c1	–	–	22µM	–	–	–
c1ccc(-c2nc(C34CC5CCC(CC(C5)C3)C4)cs2)cc1	·	–	–	·	·	·
Cc1ccccc1CNC(=O)c1cc2cccc3c2n1CC(C)S3 (stereo not given)	39.8µM	–	?	·	·	·
COCc1cc(C)nc(OCC(=O)N/N=C/c2cccc(OC)c2)c1C#N	28µM	–	–	–	–	–
CCn1c(=O)c(-c2cc(=O)[nH][nH]2)c(O)c2ccccc21	·	–	–	–	–	–
COc1ccc(-n2c(-c3ccc(F)cc3)cn3c4c(=O)[nH]c(=O)n(C)c4nc23)c(OC)c1	·	–	?	·	·	·
COc1ccc(F)cc1C(=O)CSc1nnc(C2CC2)n1C1CC1	·	–	–	·	·	·
Cc1cc(C)c2nc(N3CCOCC3)c(C#N)cc2c1	·	–	?	–	–	–
O=S(=O)(c1ccc(Cl)c(C(F)(F)F)c1)N1CCN(CC(O)COCC2CCCO2)CC1 (stereo not given)	–	–	0.56µM	–	–	–
CC(C)Cc1nc2oc3c(=O)[nH]cnc3c2c2c1CCCC2	?	–	–	–	–	–
CCc1cc(=O)oc2cc(OC(C)C(=O)NCc3ccc(S(N)(=O)=O)cc3)ccc12 (stereo not given)	·	–	–	·	·	·
C=COC(=O)CSc1nc(-c2cccs2)ccc1C#N	28µM	–	–	?	–	–
N#Cc1sc2nc(N3CCCCC3)c3c(c2c1N)CCCC3	28.2µM	–	–	?	–	–
N#Cc1c(-c2ccccc2)cc(-c2ccccc2)nc1SCC(=O)Nc1ccc(Cl)cc1	–	–	–	·	·	·
C#CCOCCOCCOCCNc1nc(N2CCN(C(=O)Cn3cc(CCCCN)nn3)CC2)nc(N2CCN(C(=O)Cn3cc(CCCN=C(N)N)nn3)CC2)n1	–	–	2.51µM	–	–	–
Cc1ccc(NC(=O)CCNC(=O)c2ccccc2Cl)cc1S(=O)(=O)N1CCCCCC1	–	–	–	–	–	–
O=C(N/N=C/c1ccccc1)c1[nH]c2ccc(Br)cc2c1-c1ccccc1	22µM	–	–	?	–	–
S=C(NCCC(c1ccccc1)c1ccccc1)Nc1cccc(Cl)c1	–	–	22.4µM	?	–	–
CC1CCN(c2ccc(C(=O)O)cc2NS(=O)(=O)c2ccc(Br)cc2)CC1	20µM	–	?	?	–	–
CC(C)Oc1ccc(-c2nc(NCc3ccco3)c3ccccc3n2)cc1	·	–	?	·	·	·
N#Cc1c(-c2ccc(Br)cc2)cc(-c2cccnc2)nc1N	–	–	–	–	–	–
COc1ccc(C(=S)Nc2ccc(C)cc2)cc1	–	–	?	–	–	–
O=C(c1cccs1)N1CCN(Cc2ccncc2)CC1	–	-33.3	–	–	–	–
SMILES	ClpP mod	LDHA block	12-LOX inh	BCR signal inh	KCNH2 3.1 block	KCNH2 WT inh
CCC(=O)Nc1c(S(=O)(=O)c2ccc(C)cc2)c2nc3ccccc3nc2n1C(C)c1ccccc1 (stereo not given)	20µM	–	–	?	–	–
Cc1sc2nc(COC(=O)c3cccc(S(=O)(=O)N(C)c4ccccc4)c3)[nH]c(=O)c2c1C	·	–	–	–	–	–
Fc1ccc(N/N=C/C(Br)=C/c2ccccc2)c(F)c1	·	–	?	·	·	·
COc1ccc(C(=O)NC(=S)Nc2ccc(Cl)c(C(=O)O)c2)cc1	·	–	7.1µM	?	–	–
COc1ccc(Nc2nc(N3CCCC3)c3cnn(C)c3n2)c(OC)c1	·	–	?	·	·	·
CCOC(=O)NC(=O)COC(=O)[C@H](C)NC(=O)c1ccccc1	·	–	?	·	·	·
Cc1ccc(-c2noc(CCC(=O)NCCN3CCN(Cc4ccccc4)CC3)n2)cc1	28µM	–	–	–	–	–
Cc1nc(SCC(=O)NCCc2ccccc2)nc(C)c1C	16µM	–	–	?	–	–
CC(C)CCN1CCC(N2CCN(C(=O)c3ccc(C(F)(F)F)cc3)CC2)C1=O (stereo not given)	·	·	–	·	·	·
CC(C)(C)C(=O)Nc1cccc(C(=O)Oc2ccccc2C#N)c1	·	–	?	·	·	·
CC(=O)Oc1c(/C=C(\C#N)C(N)=O)[nH]c2ccccc12	25.1µM	–	?	?	–	·
CN(Cc1ccccc1)C(=O)C1CCCN(Cc2ccc(Cl)cc2)C1 (stereo not given)	11µM	–	?	–	?	–
O=C(Nc1ccccc1)Nc1ccc(Cl)nc1Cl	·	–	3.2µM	·	–	–
CCn1c(C)nnc1SCC(=O)Nc1ccc2c(c1)OCCO2	–	–	–	–	–	–
N#Cc1nc(-c2ccc(S(=O)(=O)N3CCOCC3)cc2)oc1NCCc1ccccc1	·	–	–	·	·	·
O=C(O)c1c2c(nc3ccccc13)/C(=C/c1cccc([N+](=O)[O-])c1)CCC2	·	–	39.8µM	?	–	–
O=C(CCc1ccccc1)Nc1nnc(-c2ccccn2)o1	22µM	–	–	–	–	–
CCOC(=O)C(N)Cc1ccccc1 (stereo not given)	·	–	–	·	·	·
c1cncc(CN2CCN(Cc3c[nH]c4ccccc34)CC2)c1	·	–	0.316µM	·	·	·
Cc1ccccc1OCCSc1nc2ccc(NC(=O)c3cccc(F)c3)cc2s1	22µM	–	–	·	·	·
CN(C)C(=O)c1ccc(CNC(=O)c2ccccc2CSc2nc3ccccc3o2)cc1	·	–	–	·	·	·
COc1cc(/C=C/C(=O)OCC(=O)NC2CCS(=O)(=O)C2)ccc1OC(F)F (stereo not given)	–	–	–	–	-167	–
O=C(c1cccc(S(=O)(=O)N2CCc3ccccc3C2)c1)N1CCN(c2ccc(O)cc2)CC1	32µM	–	?	–	–	–
COC(=O)c1sc2ncccc2c1OCc1ccc(Cl)cc1	35µM	–	–	–	–	–
CC(C)C(=O)Nc1ccc([C@H]2OCC(=O)N(Cc3nccn3C)[C@@H]2CO)cc1	·	·	–	·	·	·
SMILES	ClpP mod	LDHA block	12-LOX inh	BCR signal inh	KCNH2 3.1 block	KCNH2 WT inh
COc1ccccc1NC(=S)NC(=O)/C=C/c1cccs1	·	–	35µM	?	–	–
CCC(c1cccs1)N1C(=O)[C@H]2CN(S(=O)(=O)c3cn(C)cn3)C[C@H]2C1=O (stereo not given in full)	·	·	–	·	·	·
CCC(CO)Oc1cc(NC(=O)c2ccccc2C)c2ncn(C(C)C)c2c1 (stereo not given)	–	–	?	–	–	–
COc1ccc(N2Cc3cccc(C(=O)NCc4ccc(C)cc4)c3C2=O)cc1	·	–	–	·	·	·
Cc1cccc(Oc2c(C(F)(F)F)oc3cc(OC(=O)c4cncc(Br)c4)ccc3c2=O)c1	·	–	8.9µM	·	·	·
O=C(NCCCn1ccnc1)c1ccccc1NS(=O)(=O)c1ccc(F)c(F)c1	–	–	–	–	–	–
CN(C)C(=O)c1ccc2oc(CN3CCN(C(=O)Nc4ccccc4Cl)CC3)nc2c1	·	–	–	·	·	·
C=C(C)CN1CCN(c2nc3c(c(=O)[nH]c(=O)n3C)n2Cc2ccccc2)CC1	·	–	–	·	·	·
